Like-named read-outs stand apart in the source and are kept apart here.
Tests used:
Design in all cases: species or system human, MV4-11 + K-562 + COLO205 + SK-N-BE2 + OVCAR-8
[1] = system: BTK; settings: read-out: apparent Kd, n = 1
[2] = system: CDK17; settings: read-out: apparent Kd, n = 1
[3] = system: EPHB6; settings: read-out: apparent Kd, n = 1
[4] = system: FLT4; settings: read-out: apparent Kd, compound concentrations: 100 nM and 1000 nM (sheet 'Samples'), n = 1
[5] = system: PLK4; settings: read-out: apparent Kd, n = 1
[6] = system: PRKD2; settings: read-out: apparent Kd, n = 1
[7] = system: PRKD3; settings: read-out: apparent Kd, n = 1
[8] = system: TNK2; settings: read-out: apparent Kd, n = 1
[9] = system: ZAK; settings: read-out: apparent Kd, n = 1
[10] = system: MAPK9; settings: read-out: apparent Kd, n = 1
[11] = system: DDR2; settings: read-out: apparent Kd, n = 1
[12] = system: TGFBR1; settings: read-out: apparent Kd, n = 1
[13] = system: MAP2K5; settings: read-out: apparent Kd, n = 1
[14] = system: AKT1; settings: read-out: apparent Kd, n = 1
[15] = system: JAK2; settings: read-out: apparent Kd, n = 1
[16] = system: RIOK2; settings: read-out: apparent Kd; compound concentrations:100 nM and 1000 nM (sheet 'Samples'); n = 1
[17] = system: T1, DJA1; settings: read-out: apparent Kd; compound concentrations: 100 nM and 1000 nM (sheet 'Samples'), CATDS: 0.221714333862437; n = 1
T1 construct: gene DNAJA1

[18] = system: BMPR1B; settings: read-out: apparent Kd, n = 1
[19] = compound concentrations:100 nM and 1000 nM (sheet 'Samples')

Compound `CC(C)c1nc(-c2cccc(NS(=O)(=O)c3c(F)cccc3F)c2)c(-c2ccnc(Nc3ccc(N4CCOCC4)nc3)n2)s1.Cl` [GSK1723980B] has a potency estimated from few doses ([1]; compound concentrations: 100 nM and 1000 nM (sheet 'Samples'), CATDS: 1.5505297907028599E-2) of 1260 nM, a potency estimated from few doses ([2]; compound concentrations: 100 nM and 1000 nM (sheet 'Samples'), CATDS: 1.84448623420372E-2) of 647 nM and a potency estimated from few doses ([3]; compound concentrations: 100 nM and 1000 nM (sheet 'Samples'), CATDS: 2.4657232775903402E-2) of 294 nM. For the same compound, the potency estimated from few doses ([4]; CATDS: 3.28978835638193E-2) was 161 nM, the potency estimated from few doses ([5]; compound concentrations: 100 nM and 1000 nM (sheet 'Samples'), CATDS: 6.4259568423255198E-2) was 54.8 nM and the potency estimated from few doses ([6]; compound concentrations: 100 nM and 1000 nM (sheet 'Samples'), CATDS: 3.4388885610582398E-2) was 149 nM. It also gave a potency estimated from few doses ([7]; compound concentrations: 100 nM and 1000 nM (sheet 'Samples'), CATDS: 3.3451662470077102E-2) of 156 nM, a potency estimated from few doses ([8]; compound concentrations: 100 nM and 1000 nM (sheet 'Samples'), CATDS: 1.9330772041295699E-2) of 558 nM and a potency estimated from few doses ([9]; compound concentrations: 100 nM and 1000 nM (sheet 'Samples'), CATDS: 1.6677685613390399E-2) of 926 nM.
`Cl.Cn1c(=O)c(Cc2ccc(F)cc2F)cc2cnc(NC3CCOCC3)nc21` [RO3308757-001] gave a potency estimated from few doses [10, 19] of 1030 nM, a potency estimated from few doses [5, 19] of 963 nM and a potency estimated from few doses [8, 19] of 230 nM.
`Fc1ccc(-c2c(-c3ccncc3)[nH]c3nccnc23)cc1` [RO1155697-000] showed a potency estimated from few doses [11, 19] of 886 nM, a potency estimated from few doses [10, 19] of 368 nM and a potency estimated from few doses [6, 19] of 962 nM. For the same compound, the potency estimated from few doses [12, 19] was 1950 nM.
`N#Cc1cnc2cc(-c3cnc(CNCCN4CCOCC4)s3)ccc2c1Nc1ccc(Oc2ccccc2)cc1` [GW664114X] gave a potency estimated from few doses ([13]; compound concentrations: 100 nM and 1000 nM (sheet 'Samples'), CATDS: 9.4704147517168505E-2) of 230 nM.
Work on `COc1ccc(-c2nc3n(c2-c2ccncc2)CCC3)cc1.COc1ccc(-c2nc3n(c2-c2ccncc2)CCC3)cc1.O=S(=O)(O)O.O=S(=O)(O)O` [SKF-104493-B2] yielded a potency estimated from few doses ([14]; compound concentrations: 100 nM and 1000 nM (sheet 'Samples'), CATDS: 9.7335035775878098E-2) of 2500 nM.
In the case of `CC(C)c1nc(-c2ccc(F)c(NS(=O)(=O)c3c(F)cccc3F)c2)c(-c2ccnc(Nc3ccc(N4CCOCC4)nc3)n2)s1` [GSK1804250A], the potency estimated from few doses [3, 19] is reported as 738 nM, the potency estimated from few doses [5, 19] is reported as 403 nM and the potency estimated from few doses [6, 19] is reported as 232 nM. The potency estimated from few doses [7, 19] was 510 nM, the potency estimated from few doses [8, 19] was 232 nM and the potency estimated from few doses [9, 19] was 1410 nM.
For `COc1cc2ncn(-c3cc(OCc4cccs4)c(C(N)=O)s3)c2cc1OC` [GSK312948A], the potency estimated from few doses [13, 19] was 461 nM.
`Nc1nc(N)c2nc(-c3ccccc3)[nH]c2n1` [SKF-12778] was tested, and the potency estimated from few doses [14, 19] was 1480 nM, the potency estimated from few doses [1, 19] was 1330 nM and the potency estimated from few doses [15, 19] was 66.2 nM. For the same compound, the potency estimated from few doses [10, 19] was 2000 nM and the potency estimated from few doses [16] was 1620 nM.
`N#Cc1cccc(Nc2nccc(-c3cnn4ncccc34)n2)c1` [GW778894X] gave a potency estimated from few doses [2, 19] of 44.8 nM and a potency estimated from few doses [16] of 75.3 nM.
`CN1CCN(c2ccc(Nc3nc(N)c(C(=O)c4ccc5c(c4)OCCO5)s3)cc2)CC1` [RO0505124-000] gave a potency estimated from few doses ([15]; compound concentrations: 100 nM and 1000 nM (sheet 'Samples'), CATDS: 0.61009142123011895) of 50.1 nM.
`c1ccc(Oc2ccc(Nc3ccnc4cc(-c5ccc(CN6CCCCC6)o5)ccc34)cc2)nc1` [GW567143X] gave a potency estimated from few doses ([3]; compound concentrations: 100 nM and 1000 nM (sheet 'Samples'), CATDS: 3.4972740863409998E-2) of 1830 nM, a potency estimated from few doses ([13]; compound concentrations: 100 nM and 1000 nM (sheet 'Samples'), CATDS: 0.10658346724576) of 108 nM and a potency estimated from few doses ([8]; compound concentrations: 100 nM and 1000 nM (sheet 'Samples'), CATDS: 3.98580587888741E-2) of 1080 nM. For the same compound, the potency estimated from few doses ([9]; compound concentrations: 100 nM and 1000 nM (sheet 'Samples'), CATDS: 3.3669776805855603E-2) was 2210 nM.
In the case of `COc1cc2nccc(Nc3ccc(Oc4ccccc4)cc3)c2cc1OC.Cl` [GI261656A], the potency estimated from few doses ([1]; compound concentrations: 100 nM and 1000 nM (sheet 'Samples'), CATDS: 4.2074902264998597E-2) is reported as 1400 nM and the potency estimated from few doses ([13]; compound concentrations: 100 nM and 1000 nM (sheet 'Samples'), CATDS: 9.9796697062305095E-2) is reported as 95.6 nM.
`Nc1ncc(-c2cn[nH]c2)c2scc(-c3ccc4c(c3)CCN4C(=O)Cc3ccccc3)c12` [GSK2593067A] was tested, and the potency estimated from few doses [17] was 118 nM and the potency estimated from few doses ([3]; compound concentrations: 100 nM and 1000 nM (sheet 'Samples'), CATDS: 9.2316879629761303E-2) was 522 nM.
With `CS(=O)(=O)Cc1ccc(Nc2nccc(-c3c(-c4cccc(NC(=O)c5c(F)cccc5F)c4)nn4ccccc34)n2)cc1` [GSK323543A] the potency estimated from few doses ([1]; compound concentrations: 100 nM and 1000 nM (sheet 'Samples'), CATDS: 6.87410205009992E-2) was 1140 nM.
`O=S(=O)(c1ccc(-c2ccnc3[nH]ccc23)cc1)N1CCCC1` [GSK846226A] showed a potency estimated from few doses [16] of 2220 nM.
`CNc1nccc(-c2c(-c3ccc(F)cc3)ncn2C2CCN(C)CC2)n1` [SB-222903] showed a potency estimated from few doses [11, 19] of 625 nM and a potency estimated from few doses [10, 19] of 462 nM.
Work on `CNC(=O)c1ccccc1Nc1nc(Nc2cccc(CS(C)(=O)=O)c2)ncc1C.O=CO` [GSK1520489A] yielded a potency estimated from few doses ([18]; compound concentrations: 100 nM and 1000 nM (sheet 'Samples'), CATDS: 1.50633752553141E-2) of 288 nM, a potency estimated from few doses ([1]; compound concentrations: 100 nM and 1000 nM (sheet 'Samples'), CATDS: 3.3529613297139299E-2) of 46.5 nM and a potency estimated from few doses ([11]; compound concentrations: 100 nM and 1000 nM (sheet 'Samples'), CATDS: 1.3086276372357399E-2) of 443 nM. The potency estimated from few doses ([4]; CATDS: 2.0677135389333402E-2) was 127 nM, the potency estimated from few doses ([15]; compound concentrations: 100 nM and 1000 nM (sheet 'Samples'), CATDS: 1.0777709602795499E-2) was 917 nM and the potency estimated from few doses ([10]; compound concentrations: 100 nM and 1000 nM (sheet 'Samples'), CATDS: 1.0219205948468601E-2) was 1170 nM. For the same compound, the potency estimated from few doses ([5]; compound concentrations: 100 nM and 1000 nM (sheet 'Samples'), CATDS: 5.6526690593712202E-2) was 19.3 nM and the potency estimated from few doses ([12]; compound concentrations: 100 nM and 1000 nM (sheet 'Samples'), CATDS: 9.4696036955239198E-3) was 1790 nM.
`COc1cc(/C=N/Nc2ncnc3[nH]ncc23)ccc1O` [GW578748X] showed a potency estimated from few doses [16] of 1600 nM.
`COc1cccc(-c2c[nH]c3c(N/N=C/c4ccncc4)ncnc23)c1` [GW814408X] gave a potency estimated from few doses [18, 19] of 612 nM and a potency estimated from few doses [9, 19] of 1540 nM.
Work on `CN1CCN(Cc2ccc(NC(=O)Nc3ccc(N(C)c4ccnc(Nc5ccc(CS(C)(=O)=O)cc5)n4)cc3)cc2)CC1.Cl` [GW827654A] yielded a potency estimated from few doses ([11]; compound concentrations: 100 nM and 1000 nM (sheet 'Samples'), CATDS: 5.9738771402131699E-2) of 348 nM, a potency estimated from few doses ([4]; CATDS: 0.106760971330705) of 109 nM and a potency estimated from few doses ([8]; compound concentrations: 100 nM and 1000 nM (sheet 'Samples'), CATDS: 6.4241949787580299E-2) of 295 nM.

Source: paper PMC11062922 (Nature Chemical Biology, 2023)
